“And” between values parts separate entries of the source, which are not always exact repeats. Equal values may be shown once. The whole screen tested about 6,400 compounds, of which about 610 (9.5%) were called active. Only a selection was taken, and actives are over-represented in it overall. Values without a mark were called inactive. No stated cut-off is given here; in the data, active means activity change below about -70%; inconclusive means no clear call, values can overlap the other calls; inactive means above that.

This assay is described as follows: T. gondii ME49Luc in HeLa cells, luciferase assay, 72 h, no IFN-y (AID 1259421). Particulars: hits give low values, concentration not given here.
On to `CC(=O)C(C#N)C(=O)Nc1cc(Br)ccc1Br` (stereo not given), for which the activity change, negative = inhibition was -2.2% and 12.8%.

For the molecule `CC12CCC3c4ccc(OC(=O)c5ccccc5)cc4CCC3C1CCC2O` (stereo not given), the activity change, negative = inhibition was -15.9%.

For `CCC[C@@H]1C[C@@H](C(=O)N[C@@H](C2O[C@H](SC)[C@H](O)[C@@H](O)[C@H]2O)[C@H](C)Cl)N(C)C1` (stereo not given in full), the activity change, negative = inhibition was -0.424%.

For `O=C1c2ccccc2CCC1CNCCc1ccc(O)cc1` (stereo not given), the activity change, negative = inhibition is 9.23%.

With `Nc1[nH]nc2nc3ccccc3nc12`, the activity change, negative = inhibition is 19.2%.

For the molecule `CC(C)[C@H](CO)Nc1nc(Nc2cc(N)cc(Cl)c2)c2ncn(C(C)C)c2n1`, the activity change, negative = inhibition is -82.6% (active).

Take `Oc1c(Cl)cc(Cl)c(Cl)c1Cc1c(O)c(Cl)cc(Cl)c1Cl`: the activity change, negative = inhibition was -88.2% (active) and -95.3% (active).

Take `O=c1cc(N2CCOCC2)oc2c(-c3ccccc3)cccc12`: the activity change, negative = inhibition is 13.4%.

As for `CC(=O)NC(C(=O)O)C(C)(C)S[NH2+][O-]` (stereo not given), the activity change, negative = inhibition is 16%.

On to `O=C(/C=C/c1ccc(O)c(O)c1)OC(Cc1ccc(O)c(O)c1)C(=O)O` (stereo not given), for which the activity change, negative = inhibition is 2.52%.

With `CN1CCN(S(=O)(=O)c2ccc(-c3cnc(N)c(C(=O)Nc4cccnc4)n3)cc2)CC1`, the activity change, negative = inhibition was -77.6% (active).

As to `Cc1ccc2c(=O)c3ccccc3n(CCCN)c2c1C`, the activity change, negative = inhibition is -91.1% (active) and -77% (active).

For the molecule `C[C@@H](Oc1ccc2[nH]nc(/C=C/c3cnn(CCO)c3)c2c1)c1c(Cl)cncc1Cl`, the activity change, negative = inhibition was -81.2% (active).

As to `Clc1ccc(N/N=C(\c2ccccc2)c2ccccn2)nc1`, the activity change, negative = inhibition was 31.4%.

On to `CC(=O)O[C@H]1CC[C@@]2(C)C(C[C@@H](OC(C)=O)[C@@]3(C)C4=CC(=O)O[C@@H](c5ccoc5)[C@]4(C)CCC23)C1(C)C` (stereo not given in full), for which the activity change, negative = inhibition was 15%.

`CN=C(NC#N)NCCSCc1csc(N=C(N)N)n1`: the activity change, negative = inhibition is 21.3% and 9.18%.

Turning to `CC(=O)O[C@]1(C(C)=O)CC[C@H]2[C@@H]3CCC4=CC(=O)CCC4=C3[C@@H](c3ccc(N(C)C)cc3)C[C@@]21C`, the activity change, negative = inhibition was -58.3%.

For the molecule `Oc1ccc(-c2nc3cc(O)cc(Br)c3o2)cc1`, the activity change, negative = inhibition was -55.9%.

In the case of `CC1(C)CC(=O)C(C2C3=C(CC(C)(C)CC3=O)Oc3ccccc32)C(=O)C1` (stereo not given), the activity change, negative = inhibition is 4.42% and -1.95%.

As for `CC(=C(CCOP(=O)(O)O)SC(=O)c1ccccc1)N(C=O)Cc1cnc(C)nc1N`, the activity change, negative = inhibition is -0.0808%.

In the case of `O=C(NC(Cc1c[nH]c2ccccc12)C(=O)O)c1ccc(Cl)cc1` (stereo not given), the activity change, negative = inhibition is 4.2%.

With `O=C(NCCCl)N(CCCl)[NH2+][O-]`, the activity change, negative = inhibition is -12%.

On to `CCC[C@H](Nc1nc(-c2ccc(NC(=O)NCC)c(OC)c2)ncc1C)c1cccnc1`, for which the activity change, negative = inhibition was -75.6% (active).

As to `CCCCCCCCCCC(C)(C)C(=O)Nc1c(OC)cc(OC)cc1OC`, the activity change, negative = inhibition was 16.9%.

Turning to `COc1cc2c(cc1OC)C(c1ccc(N)cc1)=NNC(=O)C2`, the activity change, negative = inhibition was -18.7% and 7.52%.

Turning to `O=Cc1ccccc1O[C@@H]1O[C@H](CO)[C@H](O)[C@@H](O)[C@H]1O`, the activity change, negative = inhibition is 4.65%.

For `CC1C(=O)C(=O)[C@@H]2O[C@@H]2C1=O` (stereo not given in full), the activity change, negative = inhibition is 7.42%.

Turning to `CC(C)(C)NC(=O)[C@@H]1CC2CCCCC2CN1C[C@@H](O)[C@H](Cc1ccccc1)NC(=O)[C@H](CC(N)=O)NC(=O)c1ccc2ccccc2n1` (stereo not given in full), the activity change, negative = inhibition is 13.2%.

For `CN1C/C=C/CCOc2cccc(c2)-c2ccnc(n2)Nc2cccc(c2)C1`, the activity change, negative = inhibition was -90% (active).

For `O=C(NCCCN1CCC2(CC1)OCc1ccccc12)[C@H]1CCCN1Cc1ccccc1`, the activity change, negative = inhibition is 18.8%.

For the molecule `O=C(C[C@H]1NCCC[C@@H]1O)Cn1cnc2cc(Br)c(Cl)cc2c1=O`, the activity change, negative = inhibition was -86% (active).

Consider `N#Cc1ccc(C(c2ccc(C#N)cc2)n2cncn2)cc1`, for which the activity change, negative = inhibition is 0.399%.

For `COc1ccc(S(=O)(=O)N2CCCN(S(=O)(=O)c3ccc(OC)c(OC)c3)CC2)cc1OC`, the activity change, negative = inhibition is 0.269%.

For `FC(F)(F)c1ccccc1-n1ccnc1`, the activity change, negative = inhibition was -1.27%.

On to `CCCCCCCCCCCCCCCC(=O)OC[C@H](NC(=O)C(Cl)Cl)[C@H](O)c1ccc([N+](=O)[O-])cc1`, for which the activity change, negative = inhibition was 7.24% and 16.1%.

In the case of `Cc1nc2c(-c3cnc(N)nc3)nc(N3CCOCC3)nc2n1C(C)C`, the activity change, negative = inhibition is -14%.

As for `Cc1nc2c([nH]1)CCN(C(=O)c1ccc(NC(=O)c3ccccc3-c3ccccc3)cc1)c1ccccc1-2`, the activity change, negative = inhibition is 24.9%.

In the case of `C[C@]12CC[C@H]3[C@@H](CCC4=CC(=O)CC[C@@]43C)[C@@H]1CC[C@@H]2C(=O)CO`, the activity change, negative = inhibition is -83.1% (active).

For the molecule `CC(C)[C@@H](N)C(=O)O`, the activity change, negative = inhibition is 5.34%.

On to `CN1c2cc(O)c(N=NC(N)=O)cc2CC1S(=O)(=O)O` (stereo not given), for which the activity change, negative = inhibition is -1.43%.

Regarding `COc1ccnc(CS(=O)c2nc3ccc(OC(F)F)cc3[nH]2)c1OC` (stereo not given), the activity change, negative = inhibition is 26.3% and 7.86%.

Turning to `C=CC1CN2CCC1CC2[C@@H](O)c1ccnc2ccc(OC)cc12` (stereo not given in full), the activity change, negative = inhibition was 21.1%.

For `O=C(/C=C/c1ccccc1)NC(NC(=S)Nc1cccc2cccnc12)C(Cl)(Cl)Cl` (stereo not given), the activity change, negative = inhibition is 0.586%.

Turning to `C=CC(C)(C)c1[nH]c2ccccc2c1C1C(=O)C(=O)C(c2c[nH]c3c(CC=C(C)C)cccc23)C(=O)C1=O` (stereo not given), the activity change, negative = inhibition is 6.09%.

As for `CC/C=C\C/C=C\C/C=C\C/C=C\C/C=C\C/C=C\CCC(=O)OCC`, the activity change, negative = inhibition is 4.98%.

Source of the values: PubChem BioAssay AID1259421 (Broad Institute, 2018).
